Source: PubChem BioAssay (Tox21)
Records with an inconclusive call do not appear. Calls of active or inactive are those of the source. Unless noted, the call rests on the fitted dose curve; in most records, active means well fitted cell-killing curve with a large enough effect in the repeat runs (not every such curve was filed as active); inconclusive means weak or mixed curves, or effect the other way; inactive means no such curve, though single readings can be large or run the other way.

tested on: not listed separately; assay: qHTS assay to identify small molecule agonists of the farnesoid-X-receptor (FXR) signaling pathway - cell viability counter screen (AID 743218; active means well fitted cell-killing curve with a large enough effect in the repeat runs; further: nearly all actives have a fitted effect of over 45% in size); conditions: FXR-bla HEK293T viability, CellTiter-Glo luminescence, 16 h; series mostly up to 62.6 µM; viability change, negative = cytotoxic: at the top concentration
How it was run: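 Cells were seeded, left 5 h at 37 C and 5% CO2, then dosed with compound in DMSO for 16 h. After the beta-lactamase FRET read, CellTiter-Glo was added and luminescence measured 30 min later.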
On the % scale 0 is the no-effect control and ±100 the full control effect.

Row | SMILES | viability change, negative = cytotoxic
1 | O=[N+]([O-])c1cccc(S(=O)(=O)NCCNS(=O)(=O)c2cccc([N+](=O)[O-])c2)c1 | -0.216% (inactive)
2 | CCCCC(CC)COC(=O)COc1ccc(Cl)cc1C (centres undefined) | 8.73% (inactive)
3 | O=C1NCCN1 | -14.7% (inactive)
4 | C=CC(C)(O)CCCC(C)CCCC(C)CCCC(C)C (centres undefined) | 21.7% (inactive)
5 | COc1cc2c(N3CCN(C(=O)Nc4ccc(OC(C)C)cc4)CC3)ncnc2cc1OCCCN1CCCCC1 | -22.2% (inactive)
6 | Nc1c(I)cc(I)c(C(=O)N(CCC(=O)O)c2ccccc2)c1I | 3.09% (inactive)
7 | O=C(O)c1snc(Cl)c1Cl | -4.01% (inactive)
8 | CCC1(C)CC(=O)NC1=O (centres undefined) | -8.18% (inactive)
9 | CCn1nc(C)c2c1C(=O)NCC(c1ccc(O)cc1)=N2 | -2.49% (inactive)
10 | Nc1nc(Cl)nc2c1ncn2[C@@H]1O[C@H](CO)[C@@H](O)[C@@H]1F | -8.45% (inactive)
11 | CC(C)C(=O)O | -6.87% (inactive)
12 | CCOC(=O)C(C)Oc1ccc(Oc2nc3ccc(Cl)cc3o2)cc1 (centres undefined) | 28.4% (inactive)
13 | Oc1cc(O)c(Cl)cc1Cl | -15.3% [at 81.1 µM] (inactive)
14 | C[C@@H]1C[C@H]2[C@@H]3CCC4=CC(=O)C=C[C@]4(C)[C@@]3(F)[C@@H](O)C[C@]2(C)[C@H]1C(=O)CO | 8.28% (inactive)
15 | O=S1OCCO1 | -1.44% [at 81.1 µM] (inactive)
16 | CCC(C)=O | 1.92% (inactive)
17 | COC(=O)[C@@H]1CC2=CC(=O)CC[C@]2(C)[C@@]23O[C@@H]2C[C@@]2(C)[C@@H](CC[C@@]24CCC(=O)O4)[C@H]13 | -3.42% (inactive)
18 | NC(=O)Nc1ccc(Cl)cc1 | 1.34% (inactive)
19 | Cc1ccc(S(=O)(=O)NC2CCCCC2)cc1 | 30.6% (inactive)
20 | CO[Si](C)(OC)OC | 8.54% (inactive)
21 | CCCCOC(=O)CCS | 1.04% (inactive)
22 | CN1CCCN=C1/C=C/c1cccs1 | -2.53% (inactive)
23 | CCCCCCCCCOC(C)=O | -15.9% (inactive)
24 | Cn1c(=O)c2c(ncn2CC(=O)O)n(C)c1=O | 4.59% (inactive)
25 | CN1Cc2cc(C(=O)N3CCC(C4CCNCC4)CC3)ccc2N[C@@H](CC(=O)O)C1=O | -0.724% (inactive)

molecular target: Bile acid receptor (Homo sapiens) (UniProt Q96RI1); assay: qHTS assay to identify small molecule agonists of the farnesoid-X-receptor (FXR) signaling pathway (AID 743220; active means well fitted activation curve with a large enough effect in the signal ratio in the repeat runs, not every such curve was filed as active; the % refers to the signal ratio); conditions: HEK293T FXR-UAS-bla, beta-lactamase FRET ratio, 16 h; series mostly up to 62.6 µM; activation: at the top concentration
How it was run: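 FXR-UAS-bla HEK 293T cells carrying a UAS-driven beta-lactamase reporter were plated for 5 h at 37C/5% CO2, then exposed to DMSO-dissolved Tox21 10K compounds for 16 h at 37C. A LiveBLAzer B/G FRET substrate was loaded for 2 h at room temperature before fluorescence reading.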

Bile acid receptor (Homo sapiens), sequence (Q96RI1 whole entry, looked up): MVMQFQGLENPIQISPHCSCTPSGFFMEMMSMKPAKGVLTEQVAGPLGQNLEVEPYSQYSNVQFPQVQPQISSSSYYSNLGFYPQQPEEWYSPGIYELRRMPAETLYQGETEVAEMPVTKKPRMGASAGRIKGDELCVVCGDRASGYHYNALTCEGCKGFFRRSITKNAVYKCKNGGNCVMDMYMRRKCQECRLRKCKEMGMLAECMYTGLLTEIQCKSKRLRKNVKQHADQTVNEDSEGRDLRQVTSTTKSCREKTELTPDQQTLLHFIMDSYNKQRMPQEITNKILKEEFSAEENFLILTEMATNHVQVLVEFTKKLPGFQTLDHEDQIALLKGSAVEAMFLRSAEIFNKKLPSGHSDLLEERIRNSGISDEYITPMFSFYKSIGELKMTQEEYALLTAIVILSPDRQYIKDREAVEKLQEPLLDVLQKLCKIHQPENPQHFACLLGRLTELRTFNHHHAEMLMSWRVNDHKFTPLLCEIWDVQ

Row | SMILES | activation
26 | O=[N+]([O-])c1cccc(S(=O)(=O)NCCNS(=O)(=O)c2cccc([N+](=O)[O-])c2)c1 | 1.16% (inactive)
27 | CCCCC(CC)COC(=O)COc1ccc(Cl)cc1C (centres undefined) | 1.8% (inactive)
28 | O=C(O)c1snc(Cl)c1Cl | 0.0667% (inactive)
29 | Cc1ccccc1N1C(=O)c2cc(S(N)(=O)=O)c(Cl)cc2NC1C (centres undefined) | -4.51% (inactive)
30 | Nc1nc(Cl)nc2c1ncn2[C@@H]1O[C@H](CO)[C@@H](O)[C@@H]1F | -1.54% (inactive)
31 | Oc1cc(O)c(Cl)cc1Cl | -1.31% [at 81.1 µM] (inactive)
32 | Cc1ccc(S(=O)(=O)NC2CCCCC2)cc1 | 1.51% (inactive)
33 | CCCCOC(=O)CCS | -0.456% (inactive)
34 | CCOc1cc(N)c(Cl)cc1C(=O)NCC1CN(Cc2ccc(F)cc2)CCO1 (centres undefined) | 1.05% (inactive)
35 | O=C(O)c1ccc(CO)o1 | -0.0274% [at 81.1 µM] (inactive)
36 | CC1(C)C2=CCCC(C)(C)[C@]23CC[C@H]1C3 | -4.44% (inactive)

tested on: not listed separately; assay: qHTS assay to identify small molecule antagonists of the farnesoid-X-receptor (FXR) signaling pathway - cell viability counter screen (AID 743221); conditions: FXR-bla HEK293T viability, CellTiter-Glo luminescence, 16 h; series mostly up to 62.6 µM; activity change, negative = cytotoxicity: at the top concentration; further: nearly all actives have a fitted effect of over 50% in size
How it was run: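 Luminescence from CellTiter-Glo measures cytotoxicity in GeneBLAzer FXR-UAS-bla HEK 293T cells. Cells were exposed to compounds with 50 uM chenodeoxycholic acid (final) for 16 h at 37 C, in wells also used for the reporter readout.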

Row | SMILES | activity change, negative = cytotoxicity
37 | O=[N+]([O-])c1cccc(S(=O)(=O)NCCNS(=O)(=O)c2cccc([N+](=O)[O-])c2)c1 | -0.667% (inactive)
38 | CCCCC(CC)COC(=O)COc1ccc(Cl)cc1C (centres undefined) | 10.3% (inactive)
39 | CN1CCN(c2c(F)cc3c(=O)c(C(=O)O)cn4c3c2OCN4C)CC1 | 13.1% [at 29.1 µM] (inactive)
40 | O=C1NCCN1 | -1.79% (inactive)
41 | C=CC(C)(O)CCCC(C)CCCC(C)CCCC(C)C (centres undefined) | -1.22% (inactive)
42 | COc1cc2c(N3CCN(C(=O)Nc4ccc(OC(C)C)cc4)CC3)ncnc2cc1OCCCN1CCCCC1 | -1.69% (inactive)
43 | OC(CCCN1CCCCC1)(c1ccccc1)c1ccccc1 | -17.9% (inactive)
44 | Nc1c(I)cc(I)c(C(=O)N(CCC(=O)O)c2ccccc2)c1I | -7.87% (inactive)
45 | Nc1nccs1 | -1.39% (inactive)
46 | O=C(O)c1snc(Cl)c1Cl | -2.91% (inactive)
47 | CCC1(C)CC(=O)NC1=O (centres undefined) | -1.01% (inactive)
48 | C/C(=N/NC(=O)c1ccncc1)C(=O)O | 11.4% (inactive)
49 | CCn1nc(C)c2c1C(=O)NCC(c1ccc(O)cc1)=N2 | -0.598% (inactive)
50 | Cc1ccccc1N1C(=O)c2cc(S(N)(=O)=O)c(Cl)cc2NC1C (centres undefined) | 3.88% (inactive)
51 | O=S(=O)(c1ccccc1)c1ccc(Cl)cc1 | -24.8% (inactive)
52 | Nc1nc(Cl)nc2c1ncn2[C@@H]1O[C@H](CO)[C@@H](O)[C@@H]1F | 9.01% (inactive)
53 | CC(C)C(=O)O | 9.43% (inactive)
54 | CCOC(=O)C(C)Oc1ccc(Oc2nc3ccc(Cl)cc3o2)cc1 (centres undefined) | -1.51% (inactive)
55 | Oc1cc(O)c(Cl)cc1Cl | -0.127% [at 81.1 µM] (inactive)

Row | SMILES | activity change, negative = cytotoxicity
56 | C[C@@H]1C[C@H]2[C@@H]3CCC4=CC(=O)C=C[C@]4(C)[C@@]3(F)[C@@H](O)C[C@]2(C)[C@H]1C(=O)CO | -6.86% (inactive)
57 | O=S1OCCO1 | -1.1% [at 81.1 µM] (inactive)
58 | CC(=O)Nc1ccccc1C | -0.699% [at 81.1 µM] (inactive)
59 | Nc1ccc(S(=O)(=O)O)c(N)c1 | 8.92% (inactive)
60 | CCCCN(CCCC)CCCOC(=O)c1ccc(N)cc1 | 2% (inactive)
61 | CCC(C)=O | 3.29% (inactive)
62 | COC(=O)[C@@H]1CC2=CC(=O)CC[C@]2(C)[C@@]23O[C@@H]2C[C@@]2(C)[C@@H](CC[C@@]24CCC(=O)O4)[C@H]13 | 15.2% (inactive)
63 | NC(=O)Nc1ccc(Cl)cc1 | 10% (inactive)
64 | Cc1ccc(S(=O)(=O)NC2CCCCC2)cc1 | -3.75% (inactive)
65 | CO[Si](C)(OC)OC | -1.79% (inactive)
66 | CCCCOC(=O)CCS | 2.83% (inactive)
67 | CCOc1cc(N)c(Cl)cc1C(=O)NCC1CN(Cc2ccc(F)cc2)CCO1 (centres undefined) | -2.57% (inactive)
68 | CN1CCCN=C1/C=C/c1cccs1 | -7.59% (inactive)
69 | CCCCCCCCCOC(C)=O | -0.424% (inactive)
70 | Cn1c(=O)c2c(ncn2CC(=O)O)n(C)c1=O | 11.5% (inactive)
71 | N#C[C@@H]1C[C@@H]2C[C@@H]2N1C(=O)[C@@H](N)C12CC3CC(CC(O)(C3)C1)C2 | 4.63% (inactive)
72 | O=C(O)c1ccc(CO)o1 | 4.23% [at 81.1 µM] (inactive)
73 | CN1Cc2cc(C(=O)N3CCC(C4CCNCC4)CC3)ccc2N[C@@H](CC(=O)O)C1=O | 5.58% (inactive)
74 | CC1(C)C2=CCCC(C)(C)[C@]23CC[C@H]1C3 | -24% (inactive)
